Test results published in the supplement of paper PMC10849652.
Targets with a hit are over-represented here; the source holds about 8,800 in all. About 0.5% of all pairs of compound and target were hits. Unmarked numbers belong to inactive results.

Assays:
Assay in all cases: log2 fold change, soluble protein after heating vs DMSO (PISA); higher = thermal stabilisation; K562 lysate, 10 uM; active = over 0.2 and 3.5 SD of the protein, either way, in both replicates (recomputed)
ibrutinib = compound: C=CC(=O)N1CCC[C@@H](n2nc(-c3ccc(Oc4ccccc4)cc3)c3c(N)ncnc32)C1 [ibrutinib]
How it was run: (§1)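 To prepare the extract, K562 pellets were dounce-homogenised in PBS pH 7.4 with 1 mM MgCl2, giving crude material at 1 mg/mL protein. This was treated with 10 μM compound for 30 min, then heated in aliquots for 3 min over 48°C-58°C before pooling and addition of NP-40 to 0.5% at 4°C. Centrifugation at 21,000xg for 90 min left soluble protein in the supernatant, which TMTpro 16plex LC-MS/MS quantified with equalised channel sums. Results are log-two fold changes in thermal stability compared with solvent controls, from duplicates.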

[1] = compound: CC(=O)c1cnc2ccc(-c3cc(Cl)c(O)c(Cl)c3)nc2c1N[C@H]1CC[C@H](CN(C)C)CC1
How it was run: as §1

ralimetinib = compound: CC(C)(C)Cn1c(N)nc2ccc(-c3[nH]c(C(C)(C)C)nc3-c3ccc(F)cc3)nc21 [ralimetinib]
How it was run: as §1

[2] = compound: CC(C)(O)CC(=O)NCCn1ccc2ncnc(Nc3ccc(Oc4cccc(C(F)(F)F)c4)c(Cl)c3)c21
How it was run: as §1

[3] = compound: CC(C)C1=C2N=C(C=C(N2N=C1)NCC3=CC=CC=C3)NCCCCCCN
How it was run: as §1

[4] = compound: CC1=C(C(CC(=O)N1)C2=CC=C(C=C2)C(F)(F)F)C(=O)NC3=C(C=C4C(=C3)C=NN4)F
How it was run: as §1

[5] = compound: CC1=C(C2=C(C=C1)C(=O)C3=CC=CC=C3N2CCCN)C
How it was run: as §1

[6] = compound: CC1=C(C=C(C=C1)NC(=O)C2=CC(=CC=C2)C(C)(C)C#N)NC3=CC4=C(C=C3)N=CN(C4=O)C
How it was run: as §1

[7] = compound: CC1=C(C=C(C=C1)NC(=O)C2=CC(=CC=C2)N(C)C)NC(=O)C3=CC=C(C=C3)O
How it was run: as §1

[8] = compound: CC1=CC=C(C=C1)SC2=C3C=C(SC3=CN=C2)C(=O)N
How it was run: as §1

vemurafenib = compound: CCCS(=O)(=O)Nc1ccc(F)c(C(=O)c2c[nH]c3ncc(-c4ccc(Cl)cc4)cc23)c1F [vemurafenib]
How it was run: as §1

[9] = compound: CCCS(=O)(=O)Nc1ccc(F)c(C(=O)c2c[nH]c3ncc(Cl)cc23)c1F
How it was run: as §1

barasertib = compound: CCN(CCCOc1ccc2c(Nc3cc(CC(=O)Nc4cccc(F)c4)[nH]n3)ncnc2c1)CCOP(=O)(O)O [barasertib]
How it was run: as §1

[10] = compound: CC[C@@H]1C(=O)N(C)c2cnc(Nc3ccc(C(=O)NC4CCN(C)CC4)cc3OC)nc2N1C1CCCC1
How it was run: as §1

volasertib = compound: CC[C@@H]1C(=O)N(C)c2cnc(Nc3ccc(C(=O)N[C@H]4CC[C@H](N5CCN(CC6CC6)CC5)CC4)cc3OC)nc2N1C(C)C [volasertib]
How it was run: as §1

[11] = compound: CCn1c(C(=O)N(C2CC2)C2CC2)cc2c3c(ncn3C)c(Nc3cc(C)n(C)n3)nc21
How it was run: as §1

[12] = compound: CCn1cc(-c2ccnc3[nH]c(-c4cccc(CN(C)C)c4)cc23)c(-c2ccc(NC(=O)N(C)C)cc2)n1
How it was run: as §1

[13] = compound: CN1CCC(CNc2ccc3ncc(-c4cccc(OC(F)(F)F)c4)n3n2)CC1
How it was run: as §1

saracatinib = compound: CN1CCN(CCOc2cc(OC3CCOCC3)c3c(Nc4c(Cl)ccc5c4OCO5)ncnc3c2)CC1 [saracatinib]
How it was run: as §1

sotrastaurin = compound: CN1CCN(c2nc(C3=C(c4c[nH]c5ccccc45)C(=O)NC3=O)c3ccccc3n2)CC1 [sotrastaurin]
How it was run: as §1

Sequence of UniProt Q9BUF5 (Q9BUF5 whole entry, looked up): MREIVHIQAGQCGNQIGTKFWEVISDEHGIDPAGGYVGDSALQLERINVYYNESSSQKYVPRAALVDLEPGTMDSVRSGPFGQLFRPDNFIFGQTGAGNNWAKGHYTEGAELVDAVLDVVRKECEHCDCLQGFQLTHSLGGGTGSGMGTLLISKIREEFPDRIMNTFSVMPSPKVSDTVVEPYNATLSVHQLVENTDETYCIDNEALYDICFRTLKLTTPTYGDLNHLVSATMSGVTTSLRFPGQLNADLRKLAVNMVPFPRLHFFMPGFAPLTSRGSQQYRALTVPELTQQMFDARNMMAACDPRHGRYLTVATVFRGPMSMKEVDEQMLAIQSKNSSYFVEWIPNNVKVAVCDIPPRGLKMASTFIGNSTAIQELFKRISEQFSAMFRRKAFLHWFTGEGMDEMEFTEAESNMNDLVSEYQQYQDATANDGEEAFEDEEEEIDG
Sequence of UniProt Q9BZV1 (Q9BZV1 whole entry, looked up): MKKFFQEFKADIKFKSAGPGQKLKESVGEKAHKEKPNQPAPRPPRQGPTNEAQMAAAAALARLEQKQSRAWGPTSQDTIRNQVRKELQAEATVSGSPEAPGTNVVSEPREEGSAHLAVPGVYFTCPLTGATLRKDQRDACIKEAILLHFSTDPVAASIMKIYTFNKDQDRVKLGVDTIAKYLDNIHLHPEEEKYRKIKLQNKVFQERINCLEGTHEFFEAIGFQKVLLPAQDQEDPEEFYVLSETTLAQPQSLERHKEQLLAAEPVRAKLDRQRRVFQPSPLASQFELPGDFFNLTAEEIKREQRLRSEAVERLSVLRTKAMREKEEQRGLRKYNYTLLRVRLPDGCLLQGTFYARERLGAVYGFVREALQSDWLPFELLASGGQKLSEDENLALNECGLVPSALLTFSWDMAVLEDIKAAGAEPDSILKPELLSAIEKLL
Sequence of UniProt Q12800 (Q12800 whole entry, looked up): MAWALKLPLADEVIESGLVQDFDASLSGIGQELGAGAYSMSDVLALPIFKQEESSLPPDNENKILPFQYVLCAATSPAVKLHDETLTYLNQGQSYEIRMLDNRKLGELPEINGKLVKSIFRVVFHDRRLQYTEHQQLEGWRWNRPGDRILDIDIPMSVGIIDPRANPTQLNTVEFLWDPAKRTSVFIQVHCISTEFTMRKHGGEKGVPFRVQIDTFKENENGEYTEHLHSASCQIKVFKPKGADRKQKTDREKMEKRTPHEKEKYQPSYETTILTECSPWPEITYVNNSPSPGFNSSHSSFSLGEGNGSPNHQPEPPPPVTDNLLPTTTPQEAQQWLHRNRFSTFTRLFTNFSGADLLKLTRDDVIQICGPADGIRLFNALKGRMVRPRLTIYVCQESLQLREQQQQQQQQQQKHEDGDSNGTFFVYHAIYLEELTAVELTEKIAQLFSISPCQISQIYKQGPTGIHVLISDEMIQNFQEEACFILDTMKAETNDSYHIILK
Sequence of UniProt P43897 (P43897 whole entry, looked up): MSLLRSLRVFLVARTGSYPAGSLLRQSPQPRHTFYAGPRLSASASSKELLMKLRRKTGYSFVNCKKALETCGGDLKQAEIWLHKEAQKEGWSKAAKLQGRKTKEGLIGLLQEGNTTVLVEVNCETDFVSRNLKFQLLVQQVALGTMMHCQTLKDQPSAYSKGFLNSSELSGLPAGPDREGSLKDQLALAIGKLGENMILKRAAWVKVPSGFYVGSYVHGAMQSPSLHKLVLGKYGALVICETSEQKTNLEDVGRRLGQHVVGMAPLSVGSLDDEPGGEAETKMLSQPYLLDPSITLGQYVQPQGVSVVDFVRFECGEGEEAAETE
Sequence of UniProt P67936 (P67936 whole entry, looked up): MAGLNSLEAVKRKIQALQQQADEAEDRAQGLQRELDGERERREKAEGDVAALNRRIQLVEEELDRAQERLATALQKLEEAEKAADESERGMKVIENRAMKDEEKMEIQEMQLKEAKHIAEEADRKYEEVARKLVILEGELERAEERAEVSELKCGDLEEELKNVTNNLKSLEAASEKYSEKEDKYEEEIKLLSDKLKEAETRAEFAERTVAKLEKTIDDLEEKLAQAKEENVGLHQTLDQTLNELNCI
Sequence of UniProt P42166 (P42166 whole entry, looked up): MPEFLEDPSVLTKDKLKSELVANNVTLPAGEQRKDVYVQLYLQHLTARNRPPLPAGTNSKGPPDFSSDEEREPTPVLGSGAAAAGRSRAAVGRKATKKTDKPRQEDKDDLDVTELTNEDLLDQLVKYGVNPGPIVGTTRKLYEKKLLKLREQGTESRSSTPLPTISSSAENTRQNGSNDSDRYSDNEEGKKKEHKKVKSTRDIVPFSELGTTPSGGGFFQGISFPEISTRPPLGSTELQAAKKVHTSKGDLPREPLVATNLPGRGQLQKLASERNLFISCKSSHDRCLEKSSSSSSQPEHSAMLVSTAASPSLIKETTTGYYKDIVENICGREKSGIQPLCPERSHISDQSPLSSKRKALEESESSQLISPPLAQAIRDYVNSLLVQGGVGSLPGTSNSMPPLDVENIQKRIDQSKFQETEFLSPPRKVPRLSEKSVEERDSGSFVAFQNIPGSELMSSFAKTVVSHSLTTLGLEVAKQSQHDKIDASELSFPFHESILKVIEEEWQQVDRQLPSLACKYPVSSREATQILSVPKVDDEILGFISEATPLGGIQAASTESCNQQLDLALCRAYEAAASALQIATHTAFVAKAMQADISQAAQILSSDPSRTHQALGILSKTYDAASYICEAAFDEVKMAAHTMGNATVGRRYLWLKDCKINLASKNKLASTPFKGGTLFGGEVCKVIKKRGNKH
Sequence of UniProt Q9H7E2 (Q9H7E2 whole entry, looked up): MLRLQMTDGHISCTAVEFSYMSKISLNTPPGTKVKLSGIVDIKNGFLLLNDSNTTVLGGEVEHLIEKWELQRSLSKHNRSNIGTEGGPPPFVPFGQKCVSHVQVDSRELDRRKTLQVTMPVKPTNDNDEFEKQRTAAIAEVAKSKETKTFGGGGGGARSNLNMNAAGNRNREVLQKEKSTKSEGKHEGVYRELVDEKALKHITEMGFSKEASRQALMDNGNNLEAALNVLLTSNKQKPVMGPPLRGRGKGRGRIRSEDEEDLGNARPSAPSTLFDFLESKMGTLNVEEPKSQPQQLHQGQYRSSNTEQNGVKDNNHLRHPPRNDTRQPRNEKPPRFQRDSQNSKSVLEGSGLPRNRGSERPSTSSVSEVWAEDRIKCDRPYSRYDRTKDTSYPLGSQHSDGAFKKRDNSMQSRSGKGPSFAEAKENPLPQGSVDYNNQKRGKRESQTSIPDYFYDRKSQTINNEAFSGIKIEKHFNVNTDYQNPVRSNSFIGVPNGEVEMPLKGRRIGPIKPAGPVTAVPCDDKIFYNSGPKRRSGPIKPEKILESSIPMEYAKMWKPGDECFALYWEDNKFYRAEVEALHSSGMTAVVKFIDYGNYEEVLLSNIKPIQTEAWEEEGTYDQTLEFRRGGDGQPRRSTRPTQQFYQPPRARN
Sequence of UniProt O14933 (O14933 whole entry, looked up): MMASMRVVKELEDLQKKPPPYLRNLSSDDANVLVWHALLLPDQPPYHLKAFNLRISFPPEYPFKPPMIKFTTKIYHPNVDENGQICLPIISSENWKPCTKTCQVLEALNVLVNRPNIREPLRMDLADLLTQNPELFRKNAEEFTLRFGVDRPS
Sequence of UniProt Q5JUR7 (Q5JUR7 whole entry, looked up): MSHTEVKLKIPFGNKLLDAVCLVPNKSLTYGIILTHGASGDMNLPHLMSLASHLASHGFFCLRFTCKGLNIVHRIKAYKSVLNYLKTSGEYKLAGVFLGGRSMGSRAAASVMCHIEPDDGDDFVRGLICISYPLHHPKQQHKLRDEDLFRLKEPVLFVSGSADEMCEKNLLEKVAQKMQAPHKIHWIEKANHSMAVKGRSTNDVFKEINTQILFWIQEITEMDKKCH
Sequence of UniProt Q5R3I4 (Q5R3I4 whole entry, looked up): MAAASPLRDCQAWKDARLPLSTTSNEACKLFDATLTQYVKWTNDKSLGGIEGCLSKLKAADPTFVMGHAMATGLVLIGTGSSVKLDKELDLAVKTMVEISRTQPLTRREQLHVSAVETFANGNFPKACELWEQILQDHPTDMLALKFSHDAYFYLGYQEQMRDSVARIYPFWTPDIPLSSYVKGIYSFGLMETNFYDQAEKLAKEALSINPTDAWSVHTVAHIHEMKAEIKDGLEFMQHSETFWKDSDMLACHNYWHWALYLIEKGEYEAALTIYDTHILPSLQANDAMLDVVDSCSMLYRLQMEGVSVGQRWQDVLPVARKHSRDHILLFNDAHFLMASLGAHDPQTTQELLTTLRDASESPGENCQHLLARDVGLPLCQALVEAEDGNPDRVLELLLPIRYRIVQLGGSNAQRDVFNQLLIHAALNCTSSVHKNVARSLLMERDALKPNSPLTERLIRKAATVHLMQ
Sequence of UniProt Q14258 (Q14258 whole entry, looked up): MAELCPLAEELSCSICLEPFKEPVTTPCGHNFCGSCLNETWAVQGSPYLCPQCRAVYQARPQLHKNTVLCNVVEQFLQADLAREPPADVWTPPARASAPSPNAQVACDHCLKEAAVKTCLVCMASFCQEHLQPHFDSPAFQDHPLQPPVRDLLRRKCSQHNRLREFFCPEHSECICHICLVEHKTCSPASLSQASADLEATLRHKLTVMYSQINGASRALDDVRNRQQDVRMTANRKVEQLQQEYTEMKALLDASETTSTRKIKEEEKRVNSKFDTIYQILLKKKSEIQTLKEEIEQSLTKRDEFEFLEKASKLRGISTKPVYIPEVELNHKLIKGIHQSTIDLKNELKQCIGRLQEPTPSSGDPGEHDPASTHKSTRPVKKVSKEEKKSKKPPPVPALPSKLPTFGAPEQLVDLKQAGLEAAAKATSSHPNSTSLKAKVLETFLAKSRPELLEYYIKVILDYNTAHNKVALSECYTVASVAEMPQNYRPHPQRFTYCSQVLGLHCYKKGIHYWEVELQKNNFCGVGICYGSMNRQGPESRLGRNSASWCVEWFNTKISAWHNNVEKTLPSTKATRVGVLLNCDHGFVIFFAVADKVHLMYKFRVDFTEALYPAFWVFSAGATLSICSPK

| Target | log2 fold change (ibrutinib) | log2 fold change [1] | log2 fold change (ralimetinib) | log2 fold change [2] | log2 fold change [3] | log2 fold change [4] | log2 fold change [5] | log2 fold change [6] | log2 fold change [7] | log2 fold change [8] | log2 fold change (vemurafenib) | log2 fold change [9] | log2 fold change (barasertib) | log2 fold change [10] | log2 fold change (volasertib) | log2 fold change [11] | log2 fold change [12] | log2 fold change [13] | log2 fold change (saracatinib) | log2 fold change (sotrastaurin) |
| --- | --- | --- | --- | --- | --- | --- | --- | --- | --- | --- | --- | --- | --- | --- | --- | --- | --- | --- | --- | --- |
| TSFM (UniProt P43897) | 0.004 | -0.05 | 0.03 | 0.026 | 0.015 | -0.024 | -0.003 | 0.116 | 0.017 | -0.063 | -0.007 | 0.005 | 0.031 | -0.041 | -0.089 | 0.006 | 0.081 | -0.05 | -0.014 | -0.012 |
| TMPO (UniProt P42166) | -0.025 | -0.018 | -0.087 | -0.004 | 0.018 | 0.011 | 0 | 0.024 | 0.047 | -0.026 | 0.027 | -0.004 | 0.04 | -0.041 | -0.025 | 0.033 | 0.026 | 0.003 | -0.017 | -0.161 |
| TFCP2 (UniProt Q12800) | -0.055 | 0.054 | 0.032 | -0.028 | 0.051 | -0.026 | 0 | 0.059 | -0.02 | 0.026 | 0.023 | 0.049 | 0.007 | -0.064 | -0.064 | 0.045 | -0.042 | -0.083 | 0.022 | -0.006 |
| TMEM263 (UniProt Q8WUH6) | -0.04 | -0.003 | -0.037 | -0.174 | -0.002 | 0.349 | 0.049 | -0.058 | 0.004 | -0.079 | 0.086 | -0.024 | 0.19 | 0.133 | 0.023 | 0.097 | -0.034 | -0.242 | 0.109 | -0.003 |
| TYMS (UniProt P04818) | -0.041 | -0.017 | 0.014 | 0.029 | 0.01 | 0.001 | 0.043 | -0.005 | -0.001 | -0.022 | -0.009 | 0.006 | 0.022 | -0.053 | -0.041 | -0.004 | -0.035 | -0.064 | 0 | 0.008 |
| TUBB6 (UniProt Q9BUF5) | -0.005 | 0.012 | 0.023 | -0.038 | 0.027 | 0.012 | 0.025 | -0.024 | -0.009 | 0.025 | 0.007 | 0.002 | -0.015 | 0.003 | -0.068 | -0.007 | -0.019 | 0.014 | 0.032 | -0.024 |
| TRIM25 (UniProt Q14258) | -0.001 | -0.001 | -0.013 | 0.055 | -0.011 | -0.002 | -0.005 | 0.005 | 0.004 | 0.006 | 0.017 | 0.012 | 0.001 | -0.024 | -0.006 | -0.007 | 0.029 | -0.035 | -0.002 | -0.05 |
| TPM4 (UniProt P67936) | -0.019 | -0.021 | 0.003 | -0.023 | -0.023 | -0.038 | 0.012 | 0.01 | 0.013 | 0.006 | -0.025 | 0.009 | 0.047 | 0.125 | 0.055 | 0.018 | 0.037 | -0.007 | 0.002 | 0.013 |
| TEX30 (UniProt Q5JUR7) | 0.17 | 0.003 | 0.047 | -0.053 | -0.045 | -0.033 | 0.016 | -0.027 | 0.019 | 0.019 | 0.008 | 0.033 | 0.109 | -0.077 | -0.051 | 0.005 | -0.301 | 0.088 | -0.011 | -0.023 |
| UBR5 (UniProt O95071) | -0.001 | -0.005 | 0.01 | -0.028 | -0.005 | 0.004 | -0.011 | 0.013 | 0.016 | 0.018 | 0.004 | 0.035 | 0.045 | 0.006 | -0.031 | 0.01 | -0.029 | 0.003 | 0.019 | -0.005 |
| UBE2L6 (UniProt O14933) | 0.152 | 0.012 | -0.002 | -0.041 | -0.009 | -0.033 | -0.014 | -0.019 | -0.007 | 0.002 | 0.031 | -0.035 | 0.229 | 0.041 | 0.008 | 0.022 | 0.037 | -0.115 | -0.034 | -0.03 |
| TPP2 (UniProt Q5VZU9) | 0.073 | -0.025 | -0.018 | 0.046 | -0.041 | 0.056 | 0.018 | -0.049 | -0.017 | 0.061 | 0.003 | 0.061 | -0.002 | 0.014 | 0.003 | -0.005 | -0.147 | 0.088 | -0.022 | 0.044 |
| TDRD3 isoform 3 (UniProt Q9H7E2) | -0.03 | 0.009 | -0.094 | 0.01 | -0.018 | -0.073 | -0.004 | 0 | -0.102 | 0.026 | 0.012 | -0.01 | -0.043 | 0.041 | -0.054 | 0.137 | 0.164 | -0.078 | -0.094 | 0.014 |
| TPM1 (UniProt H7BYY1) | -0.002 | -0.018 | -0.035 | 0.068 | 0.037 | -0.027 | 0.023 | -0.045 | 0.039 | -0.034 | -0.001 | -0.024 | -0.031 | 0.052 | 0.043 | -0.003 | 0.092 | -0.205 (active) | 0.009 | 0.015 |
| UBXN6 (UniProt Q9BZV1) | 0.046 | 0.174 | 0.037 | -0.012 | 0.019 | 0.121 | -0.059 | -0.038 | 0.031 | 0.041 | 0.046 | -0.192 | -0.007 | -0.025 | -0.075 | -0.001 | 0.008 | -0.015 | -0.03 | 0.025 |
| TTC38 (UniProt Q5R3I4) | -0.049 | 0.033 | 0.008 | 0.007 | -0.011 | 0.005 | 0.332 (active) | -0.013 | 0.067 | 0.014 | 0.035 | 0.03 | 0.102 | 0.004 | -0.001 | -0.047 | 0.189 | -0.181 | -0.026 | -0.027 |
